Reference: PubChem BioAssay (NCATS)
Values joined by “and” are separate entries in the source; they are usually repeats but may differ in a detail not shown here. Equal entries are not always repeated. Results filed as inconclusive are left out. Entries that show only a call come without a potency. A structure can be active in one record and inactive in another. Active and inactive are the calls of the source. Calls come from the whole dose curve. Peptide text beside a SMILES is read from it. * marks the point of attachment. Cbz = O=C(OCc1ccccc1)*; CH2Cl = ClC*

Tests used:
[1] = Confirmatory qHTS for VERO E6 Cytotoxicity Assay: Counterscreen for SARS-CoV-2 CPE Assay (AID 1508605); note: nearly all actives have a fitted effect of over 60% in size
[2] = Confirmatory qHTS for activators (rescue) of SARS-CoV-2 Cytopathic Effect (CPE) (AID 1508606); note: nearly all actives have a fitted effect of over 70% in size
[3] = Cytotoxicity counterscreen for inhibitors of SARS-CoV-2 cell entry (AID 1645845); details: outcome: dose series up to 57.1 µM unless noted; note: nearly all actives have a fitted effect of over 50% in size
How it was run: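 48 h compound treatment (after 1 h preincubation), HEK293-ACE2 cells, 37 C/5% CO2; ATP luminescence endpoint; normalized to cell wells and media blanks.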

[4] = Primary qHTS to identify inhibitors of SARS-CoV-2 cell entry (AID 1645846); details: SARS-CoV-2 pseudovirus cell entry assay, luminescence; activity change, negative = inhibition: at 57.1 µM (top of the series) unless noted; note: nearly all actives have a fitted effect of over 45% in size
How it was run: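 HEK293 cells stably expressing human ACE2, pre-treated 1 h with compound, then infected with MLV particles pseudotyped with Wuhan-Hu-1 spike (C-terminal 19-aa truncation). Luciferase luminescence after 48 h at 37 °C, normalised to spike PP and bald PP.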

[5] = Confirmatory qHTS to identify inhibitors of SARS-CoV-2 cell entry (AID 1645844); note: nearly all actives have a fitted effect of over 45% in size
How it was run: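 Luminescence from a luciferase reporter, read 48 hr after pseudotyped-particle addition, gives entry signal, normalised to spike-bearing PP wells and bald PP lacking fusion protein wells. Cells are Expi293F stably expressing human ACE2, compound-pretreated 1 hr.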

[6] = VSVG counterscreen qHTS to identify inhibitors of SARS-CoV-2 cell entry (AID 1645847); note: nearly all actives have a fitted effect of over 65% in size
How it was run: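 HEK293-ACE2 cells (Expi293F, human ACE2) pretreated 1 h with compound, then infected with MLV-based VSV-G pseudotyped particles for 48 h at 37 C; luciferase luminescence normalized to VSV-G PP and bald PP wells.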
Potency is the fitted concentration of half-maximal effect.

## CCCCNc1ncc2c(-c3ccc(CN4CCN(C)CC4)cc3)cn(C3CCC(O)CC3)c2n1 (stereo not drawn)
[1]
  Potency: 3.16 µM (active)
[2]
  Potency: inactive
[3]
  Potency: inactive and 25.1 µM (active)
[4]
  Potency: 14.1 µM (active)

## COc1ccc(NC(=O)c2ccc(-c3ccc(-c4nnc(C)o4)cc3C)cc2)cc1N1CCN(C)CC1
[1]
  Potency: inactive
[2]
  Potency: 6.31 µM (active)

## CC1OC2OC3C(OCC(O)C3O)OC(=O)C34CCC(C)(C)CC3C3=CCC5C6(C)CC(O)C(OC7OC(CO)C(O)C(O)C7OC7OCC(OC(=O)CC(C)(O)CC(=O)OC1C(OC1OCC(O)C(O)C1O)C2O)C(O)C7O)C(C)(CO)C6CCC5(C)C3(C)CC4O (stereo not drawn)
[1]
  Potency: 1.56 µM (active)
[2]
  Potency: inactive

## Cc1ncc(NC(=O)c2ccc(CN3CCN(C)CC3)c(C(F)(F)F)c2)cc1Nc1nccc(-c2cccnc2)n1
[1]
  Potency: inactive
[2]
  Potency: 10 µM (active)
[3]
  Potency: inactive

## CCCN1CCN(c2ccc(C(=O)NC3(C(=O)NCC#N)CCCCC3)cc2)CC1
[1]
  Potency: inactive
[2]
  Potency: 1 µM (active)

## COc1ccccc1N1CCN(CC[C@@](C)(C(=O)C2CCCCC2)c2ccccc2)CC1
[1]
  Potency: inactive
[2]
  Potency: 10 µM (active)

## CC(C)C[C@H](NC(=O)CNC(=O)OCc1ccccc1)C(=O)N[C@@H](Cc1ccccc1)C(=O)CCl (Cbz-Gly-Leu-Phe-CH2Cl)
[1]
  Potency: inactive
[2]
  Potency: 1 µM (active)

## c1ccc(-c2ccc(CNc3nc(-c4ccccn4)nnc3-c3ccccc3)cc2)cc1
[1]
  Potency: 0.501 µM (active)
[3]
  Potency: 14.1 µM (active)

## CCN(CC)CC1CCN(c2ncc3ncnc(Nc4ccc(F)c(Cl)c4)c3n2)CC1
[1]
  Potency: 11.2 µM (active)
[2]
  Potency: inactive

## O=C1Nc2nc(-c3c(O)cccc3OCC3CC3)cc([C@@H]3CCCNC3)c2CO1
[1]
  Potency: inactive
[2]
  Potency: 11.2 µM (active)
[4]
  activity change, negative = inhibition: -96.7%

## CC[C@H](NC(=O)[C@H](CS(=O)(=O)CC1CC1)N[C@@H](c1ccc(F)cc1)C(F)(F)F)C(=O)C(=O)NC1CC1
[1]
  Potency: inactive
[2]
  Potency: 0.112 µM (active)
[5]
  Potency: 1.08 µM (active)
[3]
  Potency: inactive
[6]
  Potency: 10.8 µM (active)

## Cc1cc2cc(Oc3ccnc(Nc4cccc(CS(=O)(=O)NCCN(C)C)c4)n3)ccc2[nH]1
[1]
  Potency: 11.2 µM (active)
[2]
  Potency: inactive
[4]
  Potency: 35.5 µM (active)

## O=C(NCc1ccccc1)[C@H](Cc1ccccc1)NC(=O)[C@H]1O[C@@H]1C(=O)NCCc1ccc(O)cc1
[1]
  Potency: inactive
[2]
  Potency: 0.141 µM (active)
[3]
  Potency: inactive

## Cc1nc(C)c(CN2CCN(C(c3ccc(F)cc3)c3ccc(F)cc3)CC2)nc1C
[1]
  Potency: inactive
[3]
  Potency: inactive

## C=CC(=O)N[C@H]1CCOC[C@H]1Nc1ncc2cc(-c3c(Cl)c(OC)cc(OC)c3Cl)ccc2n1
[1]
  Potency: inactive
[3]
  Potency: inactive

## C/C1=C\CCC2=CC(OC2=O)C(C)(C)/C=C/C1=O (stereo not drawn)
[1]
  Potency: inactive
[2]
  Potency: 10 µM (active)

## CNC(=O)c1ccc2c(C(=Nc3cccc(CN(C)C)c3)c3ccccc3)c(O)[nH]c2c1
[1]
  Potency: inactive
[3]
  Potency: inactive
